Test results: PubChem BioAssay AID1986 (Sanford-Burnham Center for Chemical Genomics, 2009)
Screen size: about 290,000 compounds; about 890 (0.31%) were called active. The sample holds actives, similar compounds and a random draw of the others, so the mix is not that of the screen. No stated cut-off is given here; in the data, active means inhibition mostly above about 52% (no sharp cut-off); inactive means mostly below about 76%.

Assay: cell-free HIV fusion peptide-binding blockers – biochemical, uHTS, fluorescence dequenching, primary screen (AID 1986)
Settings: 30 min, stronger effect = higher value
[1] = measured here: repeat confirmation average inhibition, at 18.6 µM

Cc1cc(/C=C2\C(=O)NC(=O)N(c3ccc(Cl)cc3)C2=O)c(C)n1-c1sc2c(c1C#N)CCCC2
inhibition (at 20 µM): 64.4% (inactive) | inhibition [1]: 9%

CCOC(=O)c1sc(/N=C/c2c(O)n(-c3ccccc3)c(=O)[nH]c2=O)c(C#N)c1C
inhibition (at 20 µM): -1.7% (inactive)

COc1cccc(N2C(=O)NC(=O)/C(=C/c3ccc([N+](=O)[O-])s3)C2=O)c1
inhibition (at 20 µM): 45.2% (inactive)

O=C1NC(=O)N(c2ccc(F)cc2)C(=O)/C1=C/c1ccc2c(c1)CCCN2Cc1ccccc1
inhibition (at 20 µM): 56.3% (active)

COc1ccc(CN2C(=O)NC(=O)/C(=C/c3ccc([N+](=O)[O-])s3)C2=O)cc1
inhibition (at 20 µM): 55.1% (inactive) | inhibition [1]: 18.5%

Fc1ccccc1N1CCN(Cc2c(F)cccc2F)CC1
inhibition (at 20 µM): -0.2% (inactive)

COP(=O)(OC)C(Nc1ccccn1)c1ccccc1 (configuration not stated)
inhibition (at 20 µM): -0.3% (inactive)

Cn1cc(C(=O)c2ccccc2)c2ccccc21
inhibition (at 20 µM): -2% (inactive)

O=C(c1ccc(Cl)cc1)C12CN3CN(CN(C3)C1)C2
inhibition (at 20 µM): 0% (inactive)

Cc1ccc(/C=C2/Sc3ccc(C(=O)N4CCC5(CC4)OCCO5)cc3NC2=O)cc1
inhibition (at 20 µM): 54.6% (inactive) | inhibition [1]: 37.1%

COc1ccc(CN2C(=O)NC(=O)/C(=C/c3ccoc3)C2=O)cc1
inhibition (at 20 µM): 146% (inactive)

O=C1NC(=O)N(c2ccccc2)C(=O)/C1=C/c1ccc([N+](=O)[O-])s1
inhibition (at 20 µM): 64.8% (active)

Cc1cc2c(C(F)(F)F)cc(=O)oc2c2c1NCCC2
inhibition (at 20 µM): 51.9% (active) | inhibition [1]: 56.2%

O=C1NC(=O)N(Cc2ccccc2)C(=O)/C1=C\c1ccco1
inhibition (at 20 µM): 65.1% (inactive) | inhibition [1]: 4.5%

CN(C)C(=O)Oc1ccc(-c2cn3cc(Cl)ccc3n2)cc1
inhibition (at 20 µM): -0.5% (inactive)

CCN(CC)c1ccc(/C=C2/C(=O)NC(=O)N(CC3CCCO3)C2=O)cc1 (configuration not stated)
inhibition (at 20 µM): 22.9% (inactive)

O=C1NC(=O)N(Cc2ccccc2)C(=O)/C1=C\C=C\c1ccco1
inhibition (at 20 µM): 84.6% (inactive) | inhibition [1]: 15.8%

Cc1cc(C)nc(N2Cc3ccccc3C2=N)n1
inhibition (at 20 µM): -3.6% (inactive)

O=C1NC(=O)N(Cc2ccco2)C(=O)/C1=C/C=C/c1ccco1
inhibition (at 20 µM): 83.8% (active)

O=C1NC(=O)N(Cc2ccc(F)cc2)C(=O)/C1=C/c1cccs1
inhibition (at 20 µM): -3.9% (inactive)

COc1cccc(C(=O)C2CCCN(C3CCOCC3)C2)c1 (configuration not stated)
inhibition (at 20 µM): 0.4% (inactive)

COc1ccc(CN2C(=O)NC(=O)/C(=C\c3ccco3)C2=O)cc1
inhibition (at 20 µM): 91.3% (active)

CC12CN3CCN(CC(C3)C1O)C2 (configuration not stated)
inhibition (at 20 µM): -2.7% (inactive)

c1cc(CCN2CCCC2)ccn1
inhibition (at 20 µM): 1.8% (inactive)

CNP(=O)(Oc1ccccc1)OC12CC3CC(CC(C3)C1)C2 (configuration not stated)
inhibition (at 20 µM): 1.8% (inactive)

CN1CCC(=O)N(CCN=[N+]=[N-])CC1
inhibition (at 20 µM): 1.6% (inactive)

CCOC(=O)c1c(/N=C/C2C(=O)NC(=S)NC2=O)sc2c1CCC2
inhibition (at 20 µM): 81.3% (active)

CCCc1cc(=O)oc2cc(OCC(=O)N3C[C@H]4C[C@@H](C3)c3cccc(=O)n3C4)ccc12
inhibition (at 20 µM): 3% (inactive)

O=C1NC(=O)N(Cc2ccccc2)C(=O)/C1=C/C=C/c1ccco1
inhibition (at 20 µM): 146% (inactive)

Cc1cc(/C=C2/C(=O)NC(=O)N(Cc3ccco3)C2=O)c(C)n1-c1ccccc1
inhibition (at 20 µM): 92.7% (inactive) | inhibition [1]: 2.6%

O=c1cc(C(F)(F)F)c2cc3c4c(c2o1)CCCN4CCC3
inhibition (at 20 µM): -0.6% (inactive)

O=[N+]([O-])c1ccc2c(c1)C(c1ccccc1)=NCCN2
inhibition (at 20 µM): 0.2% (inactive)

CCOc1ccc(N2C(=O)/C(=C\c3cccs3)C(=O)NC2=S)cc1
inhibition (at 20 µM): 55.7% (active)

CC(Cc1ccccc1)[n+]1cc(/N=C(\N)[O-])on1 (configuration not stated)
inhibition (at 20 µM): -2% (inactive)

Cn1cccc1/C=C1\C(=O)NC(=O)N(Cc2ccco2)C1=O
inhibition (at 20 µM): 30.6% (inactive)

CN(C)c1ccc(/C=C2/C(=O)NC(=O)N(Cc3ccco3)C2=O)cc1
inhibition (at 20 µM): 42.7% (inactive)

CCN1CCN(c2ccc(N)cc2C)CC1
inhibition (at 20 µM): -1.1% (inactive)

CN1C(=O)C(=Cc2sc(=O)n(-c3ccccc3)c2N2CCCCC2)C(=O)N(C)C1=O
inhibition (at 20 µM): 68.2% (active) | inhibition [1]: 87.3%

O=C(C(Cc1ccccc1)NS(=O)(=O)c1ccc(F)cc1)N1CCC2(CC1)OCCO2 (configuration not stated)
inhibition (at 20 µM): 3.1% (inactive)

Cc1ccc(N2C(=O)NC(=O)/C(=C\c3cc(C)n(-c4sc5c(c4C#N)CCCC5)c3C)C2=O)cc1
inhibition (at 20 µM): 52.2% (active)

CCN(CC)c1ccc(/C=C2\C(=O)NC(=O)N(CC3CCCO3)C2=O)cc1 (configuration not stated)
inhibition (at 20 µM): 48.8% (inactive)

O=C1NC(=O)N(c2ccccc2)C(=O)/C1=C\c1ccc([N+](=O)[O-])s1
inhibition (at 20 µM): 61.1% (inactive) | inhibition [1]: 6.1%

Cc1ccc(N2C(=O)NC(=O)/C(=C\C=C\c3ccco3)C2=O)cc1
inhibition (at 20 µM): 75.4% (inactive) | inhibition [1]: 16.3%

Cn1cc(C=C2C(=O)NC(=O)NC2=O)c2ccccc21
inhibition (at 20 µM): 160% (inactive)

C=CCc1cc(C=C2C(=O)N(C)C(=O)N(C)C2=O)cc(OCC)c1OCc1ccccc1
inhibition (at 20 µM): 11.3% (inactive)

O=C(C(Cc1ccccc1)NS(=O)(=O)c1cccc2nsnc12)N1CCC2(CC1)OCCO2 (configuration not stated)
inhibition (at 20 µM): 103% (active)

Cc1cc2c(C(C)C)c(O)c(O)c(C=O)c2c(O)c1-c1c(C)cc2c(C(C)C)c(O)c(O)c(C=O)c2c1O
inhibition (at 20 µM): 65.7% (active)

COc1ccccc1N1C(=O)NC(=O)/C(=C/c2ccc([N+](=O)[O-])s2)C1=O
inhibition (at 20 µM): 42.7% (inactive)

O=c1c2ccccc2nc(Cc2ccccc2)n1-c1cccc(O)c1
inhibition (at 20 µM): -1% (inactive)

CN1C(=O)C(=Cc2sc(=O)n(-c3ccccc3)c2N(C)C)C(=O)N(C)C1=O
inhibition (at 20 µM): 27.8% (inactive)

COc1ccc(CN2C(=O)NC(=O)/C(=C/c3ccc([N+](=O)[O-])o3)C2=O)cc1
inhibition (at 20 µM): 85.6% (active)

COc1ccc(CN2CCN(c3ccccc3)CC2)c(C)c1C
inhibition (at 20 µM): -1.3% (inactive)

COc1ccc(N2C(=O)/C(=C/c3cccs3)C(=O)NC2=S)cc1
inhibition (at 20 µM): 15.2% (inactive)

O=C(O)C1C2c3ccccc3C(c3ccccc32)C1C(=O)Nc1ccccc1 (configuration not stated)
inhibition (at 20 µM): 4.1% (inactive)

CN1CCN(Cc2cn3cccnc3n2)CC1
inhibition (at 20 µM): -0.4% (inactive)

CCN(CC)c1ccc(/C=C2\C(=O)NC(=O)N(Cc3ccco3)C2=O)cc1
inhibition (at 20 µM): 84.3% (active)

CC1CCC(N2CCN(C(=O)COc3ccccc3)CC2)CC1 (configuration not stated)
inhibition (at 20 µM): 2.3% (inactive)
